Experimental data reported in PubChem BioAssay (Tox21).
Several values for one entry are separate records, joined by “and”; a condition that tells them apart may be missing. Equal entries are not always repeated. Activity calls are given as the source filed them. Entries that show only a call come without a potency. Unless noted, the call rests on the fitted dose curve; in most records, active means well fitted curve in the direction sought with a large enough effect in the repeat runs; inconclusive means weak or mixed curves; inactive means no such curve, though single readings can be large; an effect the other way counts as inactive or inconclusive.

Key:
[1] = qHTS assay to identify small molecule antagonists of the thyroid receptor (TR) signaling pathway - cell viability counter screen (AID 743064); further: nearly all actives have a fitted effect of over 50% in size; further: potency means the concentration at half of the fitted maximal effect
Method in brief: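 Fluorescence from CellTiter-Fluor, added after 23.5 h exposure at 37 °C, reported viability of GH3.TRE-Luc cells co-treated with compound and 1 nM T3. Measured in the same wells as the luciferase TR readout.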

[2] = qHTS assay to identify small molecule antagonists of the thyroid receptor (TR) signaling pathway (AID 743065); further: nearly all actives have a fitted effect of over 55% in size; further: potency means the concentration at half of the fitted maximal effect
Method in brief: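 GH3.TRE-Luc rat pituitary cells (two TREs driving luciferase) were dosed with compound, then stimulated with 1 nM T3 (final) for 23.5 h at 37 C. ONE-Glo luminescence was the read-out, with CellTiter-Fluor fluorescence as the cytotoxicity counter-screen.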

[3] = system: thyroid hormone receptor (rat, GH3 cells); experiment: qHTS assay to identify small molecule agonists of the thyroid receptor (TR) signaling pathway (AID 743066; calls by dose curve)
[4] = qHTS assay to identify small molecule antagonists of the estrogen receptor alpha (ER-alpha) signaling pathway - cell viability counter screen (AID 743074; calls by dose curve;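 further: HEK293 cells carrying ER-alpha-UAS-bla reporter stimulated with 17beta-estradiol; nearly all actives have a fitted effect of over 45% in size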; further: potency means the concentration at half of the fitted maximal effect)
[5] = qHTS assay to identify small molecule antagonists of the estrogen receptor alpha (ER-alpha) signaling pathway using the BG1 cell line - cell viability counter screen (AID 743081);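 further: compound given together with 17beta-estradiol as the ER stimulus; nearly all actives have a fitted effect of over 45% in size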; further: potency means the concentration at half of the fitted maximal effect
Aromatase (Homo sapiens) = Aromatase (Homo sapiens) (UniProt P11511); experiment: qHTS assay to identify aromatase inhibitors (AID 743083); further: nearly all actives have a fitted effect of over 55% in size; further: potency means the concentration at half of the fitted maximal effect
[6] = qHTS assay to identify aromatase inhibitors - cell viability counter screen (AID 743084);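 further: cells stimulated with testosterone during compound exposure; nearly all actives have a fitted effect of over 55% in size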; further: potency means the concentration at half of the fitted maximal effect
[7] = target: Aryl hydrocarbon receptor (Homo sapiens) (UniProt P35869); experiment: qHTS assay to identify small molecule that activate the aryl hydrocarbon receptor (AhR) signaling pathway (AID 743085); further: nearly all actives have a fitted effect of over 15% in size; further: potency means the concentration at half of the fitted maximal effect;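 on activation: HG2L7.5c1 human HepG2 liver cells with stably integrated DRE-driven firefly reporter; series mostly up to about 70 µM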
Method in brief: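 Cell line HG2L7.5c1 (human hepatoma, 20× DRE-luc). Plated, 5 h 37C, compound/DMSO added, 24 h 37C. CellTiter-Fluor 30 min 37C → fluorescence; then ONE-Glo 30 min RT → luminescence.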

[8] = qHTS assay to identify small molecule that activate the aryl hydrocarbon receptor (AhR) signaling pathway - cell viability counter screen (AID 743086); further: nearly all actives have a fitted effect of over 45% in size; further: potency means the concentration at half of the fitted maximal effect
Method in brief: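 HepG2-AhR-luc (HG2L7.5c1) cells, 4000/well, treated 24 h at 37 C with compound; viability measured as CellTiter-Fluor fluorescence after 30 min in the same wells as the luciferase read.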

[9] = target: Peroxisome proliferator-activated receptor gamma (Homo sapiens) (UniProt P37231); experiment: qHTS assay to identify small molecule agonists of the peroxisome proliferator-activated receptor gamma (PPARg) signaling pathway (AID 743094; active means well fitted activation curve with a large enough effect in the signal ratio in the repeat runs, not every such curve was filed as active; inconclusive means weak or mixed curves, or effect the other way; inactive means no such curve, though single readings can be large or run the other way; the % refers to the signal ratio)
Method in brief: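 Fluorescence-based beta-lactamase readout in HEK293H PPARg UAS-bla cells after 17 h compound exposure (37C) and 1 h B/G FRET substrate incubation at room temperature.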

[10] = target: Peroxisome proliferator-activated receptor gamma (Homo sapiens) (UniProt P37231); experiment: qHTS assay to identify small molecule antagonists of the peroxisome proliferator-activated receptor gamma (PPARg) signaling pathway (AID 743191; calls by dose curve; further: series mostly up to about 63 µM; nearly all actives have a fitted effect of over 30% in size)
Method in brief: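 GeneBLAzer PPARg UAS-bla HEK293H cells, 5 h post-plating, exposed to compounds 17 h at 37C. LiveBLAzer B/G FRET substrate added for 1 h at room temperature; beta-lactamase reporter read by fluorescence intensity.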

[11] = qHTS assay to identify small molecule antagonists of the peroxisome proliferator-activated receptor gamma (PPARg) signaling pathway - cell viability counter screen (AID 743194); further: nearly all actives have a fitted effect of over 55% in size; further: potency means the concentration at half of the fitted maximal effect
Method in brief: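 Cytotoxicity counter screen in PPARg-bla HEK293H cells, same wells as reporter assay. Compounds plus 50 nM rosiglitazone (final) for 17 h at 37 C, then viability read by CellTiter-Glo luminescence.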

[12] = qHTS assay for small molecule agonists of the antioxidant response element (ARE) signaling pathway - cell viability counter screen (AID 743203; calls by dose curve; further: nearly all actives have a fitted effect of over 55% in size; further: potency means the concentration at half of the fitted maximal effect)
Method in brief: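 Parallel cytotoxicity read-out for the ARE-bla screen: HepG2 reporter cells, 16 hrs with compounds, then CellTiter-Glo luminescence.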

[13] = qHTS assay for small molecule activators of the heat shock response signaling pathway - cell viability counter screen (AID 743209); further: nearly all actives have a fitted effect of over 50% in size
Method in brief: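 To flag cytotoxic compounds, HSE-bla HeLa cells plated at 1500 cells/well were dosed for 5 h at 37 C, followed by the reporter FRET read and then CellTiter-Glo, with luminescence recorded 30 min after reagent addition.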

[14] = qHTS assay for small molecule activators of the heat shock response signaling pathway (AID 743210; active means well fitted activation curve with a large enough effect in the signal ratio in the repeat runs, with a control signal flat, not every such curve was filed as active; inconclusive means weak or mixed curves; the % refers to the signal ratio;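 further: HeLa cells with beta-lactamase reporter driven by heat shock elements; series mostly up to about 63 µM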)
Method in brief: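 Beta-lactamase reporter read-out: FRET substrate fluorescence after 2.5 h at RT, following 5 h compound treatment at 37 C of HeLa cells carrying HSE-driven bla reporter; quantitative HTS format.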

[15] = qHTS assay for small molecule agonists of the antioxidant response element (ARE) signaling pathway (AID 743202; active means well fitted activation curve with a large enough effect in the signal ratio in the repeat runs, not every such curve was filed as active; inconclusive means weak or mixed curves, or effect the other way; inactive means no such curve, though single readings can be large or run the other way; the % refers to the signal ratio; further: potency means the concentration at half of the fitted maximal effect)
Method in brief: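 HepG2 ARE-bla reporter line, 2,000 cells/well; 5 h preincubation 37 C/5% CO2; compound (DMSO) 16 h 37 C; B/G FRET substrate 2 h RT; fluorescence intensity.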

[16] = target: Estrogen receptor (Homo sapiens) (UniProt P03372); experiment: qHTS assay to identify small molecule agonists of the estrogen receptor alpha (ER-alpha) signaling pathway (AID 743075; calls by dose curve;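 further: HEK293 GripTite cells with ER-alpha and UAS-driven beta-lactamase reporter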; further: potency means the concentration at half of the fitted maximal effect)
[17] = target: Estrogen receptor (Homo sapiens) (UniProt P03372); experiment: qHTS assay to identify small molecule agonists of the estrogen receptor alpha (ER-alpha) signaling pathway using the BG1 cell line (AID 743079); further: nearly all actives have a fitted effect of over 20% in size; further: potency means the concentration at half of the fitted maximal effect
[18] = target: Estrogen receptor (Homo sapiens) (UniProt P03372); experiment: qHTS assay to identify small molecule antagonists of the estrogen receptor alpha (ER-alpha) signaling pathway (AID 743069; active means well fitted curve in the direction sought with a large enough effect in the signal ratio in the repeat runs, not every such curve was filed as active; inconclusive means weak or mixed curves, or effect the other way; inactive means no such curve, though single readings can be large or run the other way; the % refers to the signal ratio; further: potency means the concentration at half of the fitted maximal effect)
Method in brief: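 Beta-lactamase FRET fluorescence is read after 2 hr at room temperature with LiveBLAzer B/G substrate. Before that, ER-alpha-bla HEK293 cells sit 4 hr after plating, then receive compound plus 17beta-estradiol and incubate 18 hr at 37C.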

[19] = qHTS assay to identify small molecule antagonists of the estrogen receptor alpha (ER-alpha) signaling pathway using the BG1 cell line (AID 743080; calls by dose curve; further: series mostly up to about 70 µM; nearly all actives have a fitted effect of over 25% in size)
Method in brief: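 Antagonist mode: compounds in DMSO were pinned onto BG1-Luc-4E2 cells alongside 17beta-estradiol agonist, incubated 21.5 h, and ERE-driven luciferase measured with ONE-Glo. Cytotoxicity was multiplexed using CellTiter-Fluor fluorescence.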

Chain of Aryl hydrocarbon receptor (Homo sapiens) (P35869 whole entry, looked up): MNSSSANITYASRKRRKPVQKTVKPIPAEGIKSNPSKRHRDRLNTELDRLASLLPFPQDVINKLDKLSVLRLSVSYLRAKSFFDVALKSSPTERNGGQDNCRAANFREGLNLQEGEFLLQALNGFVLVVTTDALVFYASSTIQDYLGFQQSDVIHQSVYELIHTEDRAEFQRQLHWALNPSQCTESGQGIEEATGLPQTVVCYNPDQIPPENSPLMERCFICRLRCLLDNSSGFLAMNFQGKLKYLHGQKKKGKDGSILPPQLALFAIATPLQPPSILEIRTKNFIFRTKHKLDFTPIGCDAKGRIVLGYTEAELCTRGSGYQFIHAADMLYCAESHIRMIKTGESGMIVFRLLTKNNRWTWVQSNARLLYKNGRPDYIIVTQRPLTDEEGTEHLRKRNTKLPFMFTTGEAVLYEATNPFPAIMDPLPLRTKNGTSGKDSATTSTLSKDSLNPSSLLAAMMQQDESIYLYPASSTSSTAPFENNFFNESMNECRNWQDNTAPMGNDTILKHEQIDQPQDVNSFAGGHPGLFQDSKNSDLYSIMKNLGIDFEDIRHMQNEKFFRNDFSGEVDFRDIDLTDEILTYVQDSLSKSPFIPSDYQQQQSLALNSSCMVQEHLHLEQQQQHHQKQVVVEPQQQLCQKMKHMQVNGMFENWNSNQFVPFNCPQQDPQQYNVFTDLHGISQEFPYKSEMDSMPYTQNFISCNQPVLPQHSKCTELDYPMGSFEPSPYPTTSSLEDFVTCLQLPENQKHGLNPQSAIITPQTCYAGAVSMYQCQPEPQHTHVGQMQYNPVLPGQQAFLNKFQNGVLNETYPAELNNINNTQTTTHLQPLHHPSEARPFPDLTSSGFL
Chain of Aromatase (Homo sapiens) (P11511 whole entry, looked up): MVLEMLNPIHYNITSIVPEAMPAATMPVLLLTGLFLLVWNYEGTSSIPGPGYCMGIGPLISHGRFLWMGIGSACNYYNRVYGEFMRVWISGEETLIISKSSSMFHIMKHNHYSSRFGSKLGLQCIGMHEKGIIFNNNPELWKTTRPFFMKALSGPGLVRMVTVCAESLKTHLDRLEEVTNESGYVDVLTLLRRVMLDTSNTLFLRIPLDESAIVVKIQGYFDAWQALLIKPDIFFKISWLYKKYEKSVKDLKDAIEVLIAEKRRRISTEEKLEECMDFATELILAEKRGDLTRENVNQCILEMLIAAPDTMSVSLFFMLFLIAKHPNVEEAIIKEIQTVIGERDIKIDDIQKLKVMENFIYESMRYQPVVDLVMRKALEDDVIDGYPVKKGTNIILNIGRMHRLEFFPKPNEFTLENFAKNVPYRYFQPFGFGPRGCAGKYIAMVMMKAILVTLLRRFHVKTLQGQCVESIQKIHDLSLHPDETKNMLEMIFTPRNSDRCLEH
Chain of Peroxisome proliferator-activated receptor gamma (Homo sapiens) (P37231 whole entry, looked up): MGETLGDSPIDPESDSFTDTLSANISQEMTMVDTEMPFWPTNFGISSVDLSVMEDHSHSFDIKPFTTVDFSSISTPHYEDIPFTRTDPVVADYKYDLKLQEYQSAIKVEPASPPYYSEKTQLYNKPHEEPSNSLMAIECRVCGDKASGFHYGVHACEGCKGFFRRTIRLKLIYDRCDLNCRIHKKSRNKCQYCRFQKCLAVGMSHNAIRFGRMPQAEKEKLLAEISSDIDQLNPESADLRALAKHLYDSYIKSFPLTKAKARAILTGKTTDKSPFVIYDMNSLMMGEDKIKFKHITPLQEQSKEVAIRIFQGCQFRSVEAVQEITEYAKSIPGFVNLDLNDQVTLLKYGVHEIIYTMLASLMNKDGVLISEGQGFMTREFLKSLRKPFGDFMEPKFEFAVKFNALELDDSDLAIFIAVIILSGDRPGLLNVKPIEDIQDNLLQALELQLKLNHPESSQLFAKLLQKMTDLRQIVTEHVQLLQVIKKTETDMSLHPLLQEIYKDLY
Chain of Estrogen receptor (Homo sapiens) (P03372 whole entry, looked up): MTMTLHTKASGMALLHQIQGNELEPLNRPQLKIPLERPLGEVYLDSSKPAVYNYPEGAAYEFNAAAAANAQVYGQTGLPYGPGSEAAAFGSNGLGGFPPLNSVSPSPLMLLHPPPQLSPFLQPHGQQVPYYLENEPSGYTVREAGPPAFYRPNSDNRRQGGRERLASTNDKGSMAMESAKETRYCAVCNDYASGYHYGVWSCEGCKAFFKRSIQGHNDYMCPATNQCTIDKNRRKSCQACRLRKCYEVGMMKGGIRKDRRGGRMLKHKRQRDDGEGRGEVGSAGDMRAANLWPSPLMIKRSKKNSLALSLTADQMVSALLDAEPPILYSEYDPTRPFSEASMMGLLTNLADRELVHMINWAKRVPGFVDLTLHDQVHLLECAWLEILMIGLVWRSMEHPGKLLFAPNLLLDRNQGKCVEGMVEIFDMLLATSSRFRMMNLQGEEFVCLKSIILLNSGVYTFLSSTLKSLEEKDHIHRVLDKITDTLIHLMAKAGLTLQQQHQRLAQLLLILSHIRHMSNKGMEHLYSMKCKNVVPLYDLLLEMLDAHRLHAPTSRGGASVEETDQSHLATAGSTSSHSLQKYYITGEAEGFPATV

Structure (SMILES)	Potency [1]	Potency [2]	outcome [3]	Potency [4]	Potency [5]	Potency (Aromatase (Homo sapiens))	Potency [6]	Potency [7]	Potency [8]	Potency [9]	Potency [10]	Potency [11]	Potency [12]	Potency [13]	Potency [14]	Potency [15]	Potency [16]	Potency [17]	Potency [18]	Potency [19]
O=C1C(c2[nH]c3ccc(S(=O)(=O)O)cc3c2O)=Nc2ccc(S(=O)(=O)O)cc21	inactive	inactive	inactive	inactive	inactive	inactive	inactive	inactive	inactive	inactive	inactive	inactive	inactive	inactive	inactive	–	–	–	–	–
Cc1nc(-c2ccc(Cl)cc2)oc1COC(C)(C)C(=O)O	inactive	inactive	inactive	inactive	inactive	–	–	–	–	–	–	inactive	inactive	–	inactive	inactive	–	–	–	–
Cc1cccc2cccnc12	inactive	inactive	inactive	inactive	inactive	inactive	inactive	inactive	inactive	–	–	inactive	inactive	–	inactive	inactive	–	–	–	–
COc1cccc(OC)c1C(=O)O	inactive	inactive	inactive	inactive	inactive	–	–	–	inactive	–	–	–	inactive	inactive	inactive	inactive	–	–	–	–
Cc1cc(C(C#N)c2ccc(Cl)cc2)c(Cl)cc1NC(=O)c1cc(I)cc(I)c1O (stereo not drawn)	23.7 µM (active)	26.6 µM (active)	inactive	5.35 µM (active)	inactive	–	inactive	–	inactive	–	–	–	–	–	–	–	inactive	–	–	–
Cc1ccc(C(=O)O)cc1	inactive	inactive	inactive	inactive	inactive	inactive	inactive	inactive	–	inactive	–	inactive	inactive	–	inactive	inactive	–	–	–	–
Cc1ccc(O)c(N)c1	30.7 µM (active)	43.3 µM (active)	inactive	inactive	inactive	–	–	34.4 µM (active)	–	–	–	–	inactive	inactive	–	–	inactive	–	–	–
COc1ccc(-c2coc3cc(O)ccc3c2=O)cc1	inactive	inactive	inactive	inactive	inactive	inactive	inactive	6.86 µM (active)	inactive	inactive	inactive	inactive	inactive	–	–	–	7.76 µM [inconclusive] (active)	1.54 µM (active)	–	–
O=C(/C=C/c1ccc(O)c(O)c1)O[C@@H](C(=O)O)[C@@H](OC(=O)/C=C/c1ccc(O)c(O)c1)C(=O)O	inactive	inactive	inactive	inactive	inactive	inactive	inactive	–	inactive	inactive	inactive	inactive	inactive	inactive	inactive	–	–	–	–	–
Nc1nc(N)nc(-c2cc(Cl)ccc2Cl)n1	inactive	inactive	inactive	inactive	inactive	–	inactive	inactive	–	–	–	inactive	inactive	inactive	inactive	inactive	–	–	–	–
CCCCCCCCCCCCOC(=O)c1ccc(O)cc1	30.9 µM (active)	27.5 µM (active)	–	inactive	inactive	30.9 µM (active)	–	inactive	–	inactive	–	–	61.6 µM (active)	–	–	–	inactive	inactive	44 µM [inconclusive] (active)	–
COc1cc2nc(N3CCN(C(=O)c4ccco4)CC3)nc(N)c2cc1OC	8.41 µM (active)	8.41 µM (active)	–	inactive	inactive	–	–	–	–	inactive	–	inactive	inactive	inactive	inactive	–	inactive	inactive	–	inactive
CN(C)c1ccc(C(=C2C=CC(=[N+](C)C)C=C2)c2ccc(N(C)C)cc2)cc1	1.88 µM (active) and 859 nM (active) and 8.63 µM (active)	1.33 µM (active) and 431 nM (active) and 545 nM (active)	–	10.7 µM (active) and 8.67 µM (active) and 24.5 µM (active)	13.3 µM (active) and 12.1 µM (active) and 24.3 µM (active)	2.98 µM (active) and 608 nM (active) and 864 nM (active)	10.6 µM (active) and 3.05 µM (active) and 7.7 µM (active)	2.42 µM (active)	9.44 µM (active) and 19.2 µM (active) and 24.3 µM (active)	–	–	–	–	–	–	–	3.07 µM [inconclusive] (active)	–	34.7 µM [cytotoxic] (active)	–
CCCNCCC	inactive	inactive	inactive	–	inactive	inactive	inactive	inactive	inactive	inactive	–	inactive	inactive	inactive	inactive	inactive	–	–	–	–
CCOc1ccc2ccccc2c1C(=O)N[C@@H]1C(=O)N2[C@@H]1SC(C)(C)[C@@H]2C(=O)O	inactive	–	inactive	inactive	inactive	inactive	inactive	inactive	–	inactive	–	inactive	–	inactive	–	4.73 µM (active)	inactive	inactive	inactive	inactive
COc1cccc2c1C(=O)c1c(O)c3c(c(O)c1C2=O)C[C@@](O)(C(C)=O)C[C@@H]3O[C@H]1C[C@H](N)[C@H](O)[C@H](C)O1	1.06 µM (active) and 218 nM (active)	596 nM (active) and 154 nM (active)	–	inactive	21.1 µM (active) and 27.5 µM (active)	3.76 µM (active) and 615 nM (active)	10.6 µM (active) and 8.69 µM (active)	2.45 µM (active)	–	–	–	34.9 µM (active) and 33.5 µM (active)	–	–	–	–	–	–	–	–
